# From PubChem BioAssay (NCI)
# The panel holds about 83,000 compounds, 20% with a hit somewhere; the sample as a whole holds those more often.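 Percent growth is the endpoint: 0 to 100 indicates growth inhibition (40 means 60% inhibition), 0 means no net growth, and negative values indicate cell death.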 A number with no mark means an inactive call. Active and inactive are the calls of the source. Rule for the calls: active = growth percent below 10; inactive = the rest.
# Experiments:
# Assay in all cases: NCI-60 one-dose screen, 48 h (100 = growth as untreated, 0 = no growth, -100 = all killed)
# SK-MEL-2 melanoma = conditions: 10 µM unless noted
# EKVX NSCLC = conditions: 10 µM unless noted
# SN12C renal = conditions: 10 µM unless noted
# UO-31 renal = conditions: 10 µM unless noted
# TK-10 renal = conditions: 10 µM unless noted
# A498 renal = conditions: 10 µM unless noted
# CCRF-CEM leukemia = conditions: 10 µM unless noted
# MOLT-4 leukemia = conditions: 10 µM unless noted
# ACHN renal = conditions: 10 µM unless noted
# CAKI-1 renal = conditions: 10 µM
SMILES,growth (SK-MEL-2 melanoma),growth (EKVX NSCLC) [%],growth (SN12C renal),growth (UO-31 renal),growth (TK-10 renal),growth (A498 renal),growth (CCRF-CEM leukemia),growth (MOLT-4 leukemia),growth (ACHN renal),growth (CAKI-1 renal)
O=C1CCC(=O)N1C1CCCCC1,103%,98.4,100%,84.3%,105%,97.1%,108%,95.7%,–,–
COc1ccc(NC(=O)COCCOCCNC[C@@H]2C(=O)O[C@H]3[C@H]2CC/C(COC(=O)OC/C2=C/CC[C@@]4(C)O[C@H]4[C@H]4OC(=O)[C@@H](CN(C)C)[C@@H]4CC2)=C\CC[C@@]2(C)O[C@@H]32)c(O)c1C(N)=O,68.3%,81.5,40%,2.07% (active),-0.421% (active),96.2%,-9.68% (active),-5.18% (active),–,–
COc1ccc(-n2c(-c3ccc(NC(=O)CCCl)cc3)nnc2-c2cc(OC)c(OC)c(OC)c2)cc1,48.3%,51.2,72.3%,43.8%,70.2%,65.4%,16.8%,6.29% (active),–,–
CC(=O)Cc1cccnc1,116%,105,98.9%,89.8%,95.5%,85.4%,88.5%,93.7%,–,–
NC(=O)C1=C[C@H]2[C@H]3C=C[C@@]2(O)C(=O)O[C@@H]3O1,42.4%,63.2,57.6%,54.5%,–,81.3%,26.9%,42.3%,44%,46.5%
Cc1cn(-c2cc(C(=O)Nc3cccc(-n4ccc5c(NC(=O)c6ccccc6)nccc54)c3)cc(C(F)(F)F)c2)cn1,11.2%,45.6,21.7%,15.5%,–,16.1%,-21.7% (active),12.4%,27.6%,2.7% (active)
O=C(Nc1cccc(-n2ccc3c(NC(=O)c4ccccc4)nccc32)c1)Nc1cc(C(F)(F)F)cc(C(F)(F)F)c1,-11.9% (active),19,12.7%,12.1%,–,16.4%,-4.29% (active),7.11% (active),8.65% (active),15.3%
O=C(CSc1nnc(-c2cc3c([nH]c4ccccc43)c(-c3cccc(O)c3)n2)n1-c1ccccc1)c1ccccc1,65.7%,69.3,67.7%,63.4%,–,67%,30.9%,41.7%,40.3%,45.5%
O=C(Nc1ccc(-n2ccc3c(NC(=O)c4ccccc4)nccc32)cc1)c1ccc(Cl)c(C(F)(F)F)c1,53.4%,72.8,47.9%,36.6%,–,63.6%,-9.57% (active),8.54% (active),37.1%,26.3%
O=C(Nc1ccc(-n2cc(-c3ccncc3)c(-c3ccc(O)c(Cl)c3)n2)cc1)Nc1cccc(Cl)c1Cl,66.8%,44.9,83.1%,57.2%,–,68.7%,38.2%,39.1%,47.8%,67.3%
NCC(=O)NS(=O)(=O)OC[C@H]1O[C@@H](n2cnc3c(N)ncnc32)[C@H](O)[C@@H]1O,-34.4% (active),44.1,1.03% (active),6.08% (active),–,-58.8% (active),21.7%,1.15% (active),11.8%,5.11% (active)
O=C(NCCNc1nccc(-c2c(-c3cccc(O)c3)nc3sccn23)n1)c1ccccc1,45.5%,94.2,66.4%,87.7%,–,48%,47.3%,67.1%,60.5%,87.9%
CCC1(C(N)=O)CC2C=CC1CC2 (stereo not given),124%,115,118%,90.8%,–,95.7%,127%,111%,107%,96.6%
O=C(Nc1ccc(-n2cc(-c3ccncc3)c(-c3ccc(O)c(Cl)c3)n2)cc1)c1ccc(Cl)c(Cl)c1,20.2%,47.7,58.3%,23%,–,79.6%,16.5%,32.3%,20.6%,18.6%
O=C(Nc1ccc(-n2cc(-c3ccncc3)c(-c3ccc(O)c(Cl)c3)n2)cc1)c1ccc(Cl)c(C(F)(F)F)c1,-0.332% (active),31.8,45.2%,18.4%,–,77.7%,16.2%,16.8%,17.4%,20.5%
COc1ccc(-c2nn(-c3ccc(NC(=O)c4cc(C(F)(F)F)cc(C(F)(F)F)c4)cc3)cc2-c2ccncc2)cc1Cl,89.9%,70.3,77.2%,44.6%,–,45.8%,59%,62.2%,61.9%,41.2%
O=C1COc2ccccc2C(=O)N1CCCCNc1ccccc1,104%,106,58.4%,12.2%,–,97.8%,1.06% (active),34.1%,110%,107%
O=C(Nc1cccc(-n2ccc3c(NC(=O)c4ccccc4)nccc32)c1)Nc1ccc(Cl)c(C(F)(F)F)c1,-5.89% (active),32.8,19.2%,27.8%,–,-3.31% (active),4.74% (active),12.8%,13.1%,7.43% (active)
Cc1ccc[n+](CC(=O)c2cccc3ccccc23)c1,106%,95.9,102%,89.5%,–,90%,101%,98%,103%,100%
Nc1nccc2c1ccn2-c1cccc(NC(=O)c2ccc(N3CCOCC3)c(C(F)(F)F)c2)c1,-6.68% (active),44.4,25.6%,7.5% (active),–,-12.9% (active),7.34% (active),9.73% (active),13.3%,-0.708% (active)
O=C(Nc1ccc(-n2cc(-c3ccncc3)c(-c3ccc(O)c(Cl)c3)n2)cc1)Nc1cc(C(F)(F)F)cc(C(F)(F)F)c1,77.6%,44.6,61.6%,59.6%,–,65.9%,55.8%,64.3%,65.5%,46.6%
CC1OC(n2c3ccccc3c3c4c(c5c6ccccc6[nH]c5c32)C(=O)N(CCN[C@@H]2CCC[C@H]2N)C4=O)CC(O)C1O (stereo not given in full),47.1%,23.3,13.7%,63.3%,–,48.3%,13.2%,2.71% (active),25%,78.6%
COc1ccccc1P(c1ccccc1OC)c1ccccc1OC,99.1%,91,113%,86.1%,–,79.4%,130%,105%,98.3%,86.2%
COC1=C(OC)C(=O)C=CC1=O,112%,121,103%,89.1%,–,120%,46%,12.6%,103%,115%
CSc1ccc(C(=O)C[n+]2cccc(C)c2)cc1,110%,100,99.9%,97.4%,–,86.7%,99.8%,97%,112%,102%
O=C(Nc1ccc(-n2ccc3c(NC(=O)c4ccccc4)ncnc32)cc1)Nc1ccc(Cl)c(Cl)c1,11.7%,27.3,15.8%,9.15% (active),–,90.5%,-10.2% (active),28.7%,27.8%,30.8%
